Screens deposited in PubChem BioAssay by The Scripps Research Institute Molecular Screening Center.
FBW7 activator: FBW7 E3 ligase activators, primary screen, biochemical, AlphaScreen, human. F-box/WD repeat-containing protein 7 (Homo sapiens), Q969H0. AlphaScreen FBW7–phospho-cyclin E peptide binding, activator screen. normalized activity (activation), % at 26.1 µM. 0.13% of 650,000 active; in the data active means normalized activity above about 1.9%;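 further: purified mutant Fbw7 with reduced substrate affinity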
MITF primary: MITF inhibitors, primary screen, biochemical, AlphaScreen, human; Microphthalmia-associated transcription factor (Homo sapiens), O75030; 0.91% of 650,000 active; inhibition, % at 2.6 µM; AID 1259374, 2018; AlphaScreen MITF homodimerization, bead proximity signal; in the data active means inhibition above about 50%
TEAD-YAP inh: TEAD-YAP interaction inhibition, primary screen, TEAD-YAP interaction inhibitor project, luminescence, HEK-TIYL cells | inhibition, % at 9.12 µM | 1.4% of 640,000 active | TEAD-Gal4/YAP UAS-luciferase luminescence | AID 1259422, 2018; in the data active means inhibition above about 32%
GPR151 activ: activators of human GPR151, primary screen, cell-based, PathHunter beta-arrestin, luminescence | PathHunter beta-arrestin GPR151 cells | activation, % at 11.2 µM | 1% of 650,000 active; in the data active means activation above about 4.9%
Target sequence (Q8TDV0 whole entry, looked up): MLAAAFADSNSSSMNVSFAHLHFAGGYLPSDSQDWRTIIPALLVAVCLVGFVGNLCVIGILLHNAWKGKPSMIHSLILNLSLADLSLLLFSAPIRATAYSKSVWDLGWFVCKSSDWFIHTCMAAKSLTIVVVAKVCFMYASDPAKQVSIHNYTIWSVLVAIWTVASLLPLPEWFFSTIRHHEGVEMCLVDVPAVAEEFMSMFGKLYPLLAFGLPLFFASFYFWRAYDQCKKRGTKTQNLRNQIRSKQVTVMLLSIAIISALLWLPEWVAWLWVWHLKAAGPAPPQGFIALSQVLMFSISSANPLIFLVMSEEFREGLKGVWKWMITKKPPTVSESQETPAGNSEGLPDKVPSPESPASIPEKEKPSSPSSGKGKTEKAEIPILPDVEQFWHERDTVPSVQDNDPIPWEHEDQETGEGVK
Numbers stand for hits; n = inactive. Shown are actives, neighbours in structure and some others; about 3.4% of the full set was active somewhere.

SMILES	FBW7 activator	MITF primary	TEAD-YAP inh	GPR151 activ
Cc1ccsc1CN1CCN2C(=O)[C@H](C)NC(=O)[C@H]2C1	n	n	n	n
COc1ccc(/C=N/NC(=O)c2cc(-c3cccc(OC)c3)n[nH]2)cc1	n	n	n	n
COc1cccc(C(=O)Nc2ccc3scnc3c2)c1	n	n	63	n
COc1cc(NC(=O)C2CC(=O)c3ccccc3C2)ccc1-c1cn[nH]c1 (stereo not given)	n	n	48	n
Cc1cc(C)c(NC(=O)CSc2nc3ccc(NC(=O)CSc4nnc(C)s4)cc3s2)c(C)c1	n	n	n	n
O=C(NCCC12CC3CC(CC(C3)C1)C2)c1cc([N+](=O)[O-])ccc1Cl	n	n	46	n
CCOc1ccc(C(=O)Nc2cccc(Cl)c2N2CCOCC2)cc1[N+](=O)[O-]	n	n	n	n
CCOC(=O)C1CCCN(C(=O)c2cc3c(=O)oc4ccccc4c3s2)C1 (stereo not given)	n	n	n	n
CCC(=O)Nc1nc2c(s1)C(=O)CC(c1ccccc1)C2 (stereo not given)	n	n	52.1	n
CCOc1ccc(C(=O)CCN2CCN(c3ccc(F)cc3)CC2)cc1	n	n	n	n
Cc1cccc(-n2c(C)cc(C(=O)OCc3c(C)noc3C)c2C)c1	n	n	41.2	n
COc1cc(/C=C2\C(=O)ON=C2C)cc(Cl)c1OC(C)C	n	75.4	n	n
C[n+]1ccc(/C=C/c2ccc(O)cc2)cc1	n	n	n	n
COc1cccc(NC(=O)c2ccc(NC(C)=O)cc2)c1	n	n	n	n
CC(C)(C)C1CCC(OC(=O)Nc2ccc3ccccc3c2)CC1 (stereo not given)	n	n	80	n
NC(=O)c1c(NC(=O)c2cccc3ccccc23)sc2c1CCC2	n	n	n	n
COc1ccc(OC)c(CN2CCN(Cc3ccc(OC)cc3OC)CC2)c1	n	n	n	n
CCCCN(CCCC)c1nc(N)ncc1[N+](=O)[O-]	n	n	34	n
O=c1cnnc(N/N=C/c2ccccc2O)[nH]1	n	108	n	n
CC(=O)Nc1cccc(NC(=O)CSc2nc(-c3ccco3)cc(C(F)(F)F)n2)c1	n	n	42	n
O=C(O)c1ccc(-c2cnn(-c3ccccc3)c2)nc1	n	n	n	n
COC(=O)c1c(NC(=O)c2cnn3c(C(F)(F)F)cc(-c4ccccc4)nc23)sc2c1CCCC2	n	n	n	n
Nn1c(SCC(=O)c2ccc(O)cc2O)nnc1-c1cc(Cl)ccc1Cl	n	n	42	n
Cc1ccc2cc3c(nc2n1)CCN(CCc1ccccn1)C3	n	n	n	n
Cc1cc(NS(=O)(=O)c2ccc(Cl)cc2)nn1CC(=O)NCc1ccco1	n	n	n	n
SMILES	FBW7 activator	MITF primary	TEAD-YAP inh	GPR151 activ
C=CCSC1=C(C#N)C(c2ccc(OCc3ccccc3)cc2)CC(=O)N1 (stereo not given)	n	n	33	n
COc1ccc(O)c(C2=Nc3ccccc3N=C(c3ccc(C(C)(C)C)cc3)C2)c1	n	n	56	n
Cc1ccc(OCC(=O)NNC(=O)COc2ccccc2C)cc1	n	n	n	n
C#CCOC(=O)c1c(Cl)c(Cl)c(Cl)c(Cl)c1C(=O)n1nnc2ccccc21	n	n	n	n
O[C@@H]1[C@@H](O)C=C2CCN3Cc4cc5c(cc4[C@H]1C23)OCO5 (stereo not given in full)	n	n	82.2	n
CC(=O)N1CCC(c2[nH]ncc2-c2cc(C)no2)CC1	n	n	n	n
Cc1nn(CC(=O)NC2CCCc3ccccc32)c(=O)c2cccn12 (stereo not given)	n	n	n	n
CCN(CC)c1ccc2c(c1)OC(N)=C(C#N)C2c1ccccc1 (stereo not given)	3.4	n	n	n
Cc1nc(C)c(C(=O)NC(C)c2cnn(-c3ccccn3)c2C)s1 (stereo not given)	n	n	45	n
CN(C)S(=O)(=O)N1CCC(Oc2cccc(C(=O)NC3CCCCCC3)c2)CC1	n	n	44	n
Cc1nn(-c2ccccc2)c(Cl)c1CNCCCOC(C)C	n	n	n	n
Cc1ccc(-n2ncc3c(N4CCOCC4)ncnc32)c(C)c1	n	n	58	n
Cc1ccc(-n2c(C)cc(/C=C3/C(=N)N4C=CSC4=NC3=O)c2C)c(C)c1	n	n	64	n
Fc1ccc(C2=NC3(CCCCC3)NC2=S)cc1	n	n	n	n
CCCCOc1ccccc1C1C(C(=O)OC)=CN(C)C=C1C(=O)OC	n	n	n	n
Cc1ccc(-n2c(SCc3cc(=O)n4ccccc4n3)nc3ccsc3c2=O)cc1C	n	n	n	n
O=C(Cn1nnc(-c2ccccc2)n1)N/N=C/c1ccc(O)c(O)c1O	n	66	n	n
CCOc1ccc2ccccc2c1/C=C1/SC(=O)N(CC(=O)OC)C1=O	n	n	42	n
C/C(=N\NC(=O)c1cccc(I)c1)c1ccc(O)cc1	n	n	n	n
CCNC(=O)CN(c1cc(C(F)(F)F)ccc1Cl)S(C)(=O)=O	n	n	n	n
Cc1cc(C)nc(SCC(=O)OC2CC(C)CCC2C(C)C)n1 (stereo not given)	n	n	n	n
COc1ccc(OC)c(C(=O)c2ccc(C(=O)NCCCN3CCOCC3)cc2)c1	n	n	n	n
CCC(C)N(C(=O)CCl)C1CCS(=O)(=O)C1 (stereo not given)	n	n	56.1	n
O=C(NCC1Cc2cc(Cl)cc(-c3ncccn3)c2O1)c1ccc(N2CCCC2)cc1 (stereo not given)	n	n	46	n
CCCCCn1c(SCC(=O)OCC)nc2cc(C(=O)N3CCOCC3)ccc2c1=O	n	n	n	n
SMILES	FBW7 activator	MITF primary	TEAD-YAP inh	GPR151 activ
O=C(CN1CCN(C(=O)c2c(F)cccc2Cl)CC1)c1ccco1	n	n	n	n
OC(COc1ccccc1)CN1C2=NCCCN2c2ccccc21 (stereo not given)	2.1	n	n	n
CC1CCN(Cc2nnnn2CCCC(=O)NCCCc2cccnc2)CC1	n	n	n	n
Fc1ccc2nc(Nc3nc(-c4ccccn4)cs3)sc2c1	n	n	52	n
COc1cc(NC(=O)c2cccc(-c3cccc(N)c3)n2)cc(OC)c1OC	n	n	34.1	n
CC1CC(C)CN(c2ncnc3c2cnn3-c2ccc(Cl)cc2)C1 (stereo not given)	n	n	34	n
N#Cc1c(/N=C\c2ccc(O)cc2O)sc2c1CCCC2	n	n	n	n
c1cc(-c2ocnc2-c2ccc3cn[nH]c3c2)cc(Nc2ccc(N3CCOCC3)cc2)n1	n	n	58.4	n
COc1ccc(N2CC(C)Cn3c2nc2c3c(=O)n(Cc3ccc(F)cc3)c(=O)n2C)cc1 (stereo not given)	n	n	n	n
